# Experimental data: PubChem BioAssay (NCI)
# This is part of a sample that, as a whole, favours compounds with a hit. Of some 79,000 tested, about 15% had one in any assay. A number with no mark means an inactive call. The source made the active and inactive calls. Cut-off read from the data, not from the text of the source: active = growth inhibition above about 70%; inactive = the rest.
# Columns and labels:
# [1] = NCI Yeast Anticancer Drug Screen. Data for the rad52 strain (AID 147);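 note: 0% = growth of vehicle-treated control cultures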; conditions: S. cerevisiae rad52 mutant growth inhibition, hits give high values
# Method in brief: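 Here a repair-compromised yeast strain receives each compound; its growth is then quantified and normalised to vehicle-only controls.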
# [2] = NCI Yeast Anticancer Drug Screen. Data for the rad50EPP+ strain (AID 151);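 note: 0% = growth of vehicle-treated control cultures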; conditions: S. cerevisiae rad50 mutant strain, hits give high values
# Method in brief: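 Read-out is yeast growth inhibition relative to vehicle; cells used were the rad50EPP+ strain.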
# [3] = NCI Yeast Anticancer Drug Screen. Data for the mgt1 strain (AID 153); conditions: S. cerevisiae mgt1 mutant growth inhibition, hits give high values
# Method in brief: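 Measured: inhibition of mgt1 yeast growth by compound, normalized to vehicle-treated cultures.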
# [4] = NCI Yeast Anticancer Drug Screen. Data for the rad50 strain (AID 155);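 note: 0% = growth of vehicle-only cultures of the same strain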; conditions: S. cerevisiae rad50 strain growth inhibition, hits give high values
# Method in brief: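 DNA repair mutant yeast, compound exposure, growth read-out; inhibition is taken relative to vehicle.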
# [5] = NCI Yeast Anticancer Drug Screen. Data for the mec2-1 strain (AID 157); conditions: S. cerevisiae mec2-1 strain, hits give high values
# Method in brief: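 Using mec2-1 yeast: add compound, measure growth, express inhibition versus vehicle-treated cultures.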
# [6] = NCI Yeast Anticancer Drug Screen. Data for the rad14 strain (AID 159);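 note: 0% = growth of vehicle-treated control cultures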; conditions: S. cerevisiae rad14 strain growth inhibition, hits give high values
# Method in brief: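 DNA repair-defective yeast, compound-exposed; % growth inhibition derived by comparison with vehicle-treated controls.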
# [7] = NCI Yeast Anticancer Drug Screen. Data for the sgs1 mgt1 strain (AID 161);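 note: 0% = growth of cultures given vehicle only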; conditions: S. cerevisiae sgs1 mgt1 strain, hits give high values
# Method in brief: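 Growth of a repair-deficient yeast mutant was monitored after compound treatment and expressed as inhibition relative to vehicle-treated cultures.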
# [8] = NCI Yeast Anticancer Drug Screen. Data for the CLN2oe strain (AID 163);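 note: 0% = growth of vehicle-only control cultures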; conditions: S. cerevisiae CLN2oe strain, hits give high values
# Method in brief: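 Whole-cell yeast growth assay. A strain engineered for altered cell-cycle control received compound, and inhibition relative to vehicle-treated cultures was recorded.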
# [9] = NCI Yeast Anticancer Drug Screen. Data for the cln2 rad14 strain (AID 165);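 note: 0% = growth equal to vehicle treated cultures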; conditions: S. cerevisiae cln2 rad14 strain, hits give high values
# Method in brief: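 Yeast strain cln2 rad14, bearing defects in cell cycle control and DNA repair, serves as the test system; values reflect growth inhibition compared with vehicle.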
# [10] = NCI Yeast Anticancer Drug Screen. Data for the bub3 strain (AID 167); conditions: S. cerevisiae bub3 mutant strain, hits give high values
# Method in brief: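 In this screen, a yeast mutant lacking normal mitotic checkpoint function is challenged with compound. Relative growth versus vehicle gives the inhibition value.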
# [11] = NCI Yeast Anticancer Drug Screen. Data for the wt2 strain (AID 169);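 note: 0% = growth of vehicle-treated yeast cultures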; conditions: S. cerevisiae wt2 strain growth inhibition, hits give high values
# Method in brief: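 Treated yeast vs. vehicle-treated yeast: growth inhibition determined.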
# [12] = NCI Yeast Anticancer Drug Screen. Data for the mlh1 strain (AID 171);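 note: 0% = growth of vehicle-treated control cultures of the same strain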; conditions: S. cerevisiae mlh1 strain growth inhibition, hits give high values
# Method in brief: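 A yeast strain with a defined genetic lesion serves as the test organism. Cultures receive compound or vehicle, and growth is measured.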
# [13] = NCI Yeast Anticancer Drug Screen. Data for the sgs1 strain (AID 173);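 note: 0% = growth of vehicle-only control cultures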; conditions: S. cerevisiae sgs1 mutant, hits give high values
# Method in brief: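 A genetically defined yeast mutant is incubated with the test compound, and its growth is compared to that of the same strain given vehicle.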
# [14] = NCI Yeast Anticancer Drug Screen. Data for the mlh1 rad18 strain (AID 175); conditions: S. cerevisiae mlh1 rad18 strain growth inhibition, hits give high values
# Method in brief: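 Steps: expose repair-defective yeast to compound; measure growth; express inhibition against vehicle-treated controls.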
# [15] = NCI Yeast Anticancer Drug Screen. Data for the rad18 strain (AID 177); conditions: S. cerevisiae rad18 mutant growth inhibition, hits give high values
# Method in brief: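 Measured value is growth inhibition of a yeast strain bearing a DNA repair alteration, referenced to vehicle-treated cells.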
# [16] = at 5.0 µM (retest, dose inferred, filed as 0.5)
# [17] = at 50.0 µM (retest, dose inferred, filed as 5.0)
structure (smiles),measurement,setting,value
Cc1cc(S(=O)(=O)Nc2nnc3cnc4ccccc4n23)c(S)cc1Cl,growth inhibition,[1]; at 1.2 µM,-1%
same,growth inhibition,[1]; at 3.7 µM,0%
same,growth inhibition,[1]; at 11.0 µM,4%
same,growth inhibition,[1]; at 33.0 µM,17%
same,growth inhibition,[1]; at 100.0 µM,43%
same,growth inhibition,[2]; at 1.2 µM,-3%
same,growth inhibition,[2]; at 3.7 µM,-16%
same,growth inhibition,[2]; at 11.0 µM,-25%
same,growth inhibition,[2]; at 33.0 µM,-57%
same,growth inhibition,[2]; at 100.0 µM,-59%
same,growth inhibition,[3]; at 1.2 µM,-2%
same,growth inhibition,[3]; at 3.7 µM,-2%
same,growth inhibition,[3]; at 11.0 µM,-1%
same,growth inhibition,[3]; at 33.0 µM,26%
same,growth inhibition,[3]; at 100.0 µM,34%
same,growth inhibition,[4]; at 1.2 µM,0%
same,growth inhibition,[4]; at 3.7 µM,0%
same,growth inhibition,[4]; [16],-3%
same,growth inhibition,[4]; at 11.0 µM,2%
same,growth inhibition,[4]; at 33.0 µM,12%
same,growth inhibition,[4]; [17],60%
same,growth inhibition,[4]; at 50.0 µM,-14.9%
same,growth inhibition,[4]; at 100.0 µM,37%
same,growth inhibition,[5]; at 1.2 µM,-1%
same,growth inhibition,[5]; at 3.7 µM,0%
same,growth inhibition,[5]; [16],2%
same,growth inhibition,[5]; at 11.0 µM,6%
same,growth inhibition,[5]; at 33.0 µM,19%
same,growth inhibition,[5]; [17],61%
same,growth inhibition,[5]; at 50.0 µM,1.7%
same,growth inhibition,[5]; at 100.0 µM,54%
same,growth inhibition,[6]; at 1.2 µM,-1%
same,growth inhibition,[6]; at 3.7 µM,3%
same,growth inhibition,[6]; at 11.0 µM,9%
same,growth inhibition,[6]; at 33.0 µM,21%
same,growth inhibition,[6]; at 100.0 µM,40%
same,growth inhibition,[7]; [16],-1%
same,growth inhibition,[7]; [17],47%
same,growth inhibition,[7]; at 50.0 µM,-11.9%
same,growth inhibition,[8]; at 1.2 µM,3%
same,growth inhibition,[8]; at 3.7 µM,3%
same,growth inhibition,[8]; at 11.0 µM,16%
same,growth inhibition,[8]; at 33.0 µM,24%
same,growth inhibition,[8]; at 100.0 µM,44%
same,growth inhibition,[9]; [16],48%
same,growth inhibition,[9]; [17],54%
same,growth inhibition,[9]; at 50.0 µM,52%
same,growth inhibition,[10]; at 1.2 µM,4%
same,growth inhibition,[10]; at 3.7 µM,1%
same,growth inhibition,[10]; [16],11%
same,growth inhibition,[10]; at 11.0 µM,2%
same,growth inhibition,[10]; at 33.0 µM,10%
same,growth inhibition,[10]; [17],70% (active)
same,growth inhibition,[10]; at 50.0 µM,-18.8%
same,growth inhibition,[10]; at 100.0 µM,32%
same,growth inhibition,[11]; at 1.2 µM,-1%
same,growth inhibition,[11]; at 3.7 µM,-2%
same,growth inhibition,[11]; at 11.0 µM,4%
same,growth inhibition,[11]; at 33.0 µM,14%
same,growth inhibition,[11]; at 100.0 µM,35%
same,growth inhibition,[12]; at 1.2 µM,-3%
same,growth inhibition,[12]; at 3.7 µM,-4%
same,growth inhibition,[12]; at 11.0 µM,1%
same,growth inhibition,[12]; at 33.0 µM,13%
same,growth inhibition,[12]; at 100.0 µM,43%
same,growth inhibition,[13]; at 1.2 µM,-2%
same,growth inhibition,[13]; at 3.7 µM,1%
same,growth inhibition,[13]; at 11.0 µM,2%
same,growth inhibition,[13]; at 33.0 µM,22%
same,growth inhibition,[13]; at 100.0 µM,58%
same,growth inhibition,[14]; [16],8%
same,growth inhibition,[14]; [17],82% (active)
same,growth inhibition,[14]; at 50.0 µM,15.2%
same,growth inhibition,[15]; at 1.2 µM,-6%
same,growth inhibition,[15]; at 3.7 µM,-1%
same,growth inhibition,[15]; at 11.0 µM,21%
same,growth inhibition,[15]; at 33.0 µM,14%
same,growth inhibition,[15]; at 100.0 µM,48%
